Screening results from PubChem.
Shown are actives, neighbours in structure and some others; about 5% of the full set was active somewhere.
HCMV antiviral = human cytomegalovirus inhibition | activity change, negative = inhibition, % at 57.5 µM | 4.5% of 410,000 active | HFF cells, HCMV-luciferase reporter, 72 h; hits give low values; in the data active = activity change below about -60%; inconclusive = no clear call, values can overlap the other calls; inactive = above about -39%
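Two compound doses tested in HFFs infected with HCMV-luciferase, MOI 1 PFU/cell, 72 h at 37C. Lysate luminescence read with OneGlo; data normalized against buffer-only and 10uM Salinomycin inhibitor controls.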
VACV mCherry inh = vaccinia inhibition (mCherry reporter); Vaccinia virus mCherry reporter infection, fluorescence; Potency, µM (titrated, usually from 36.5 µM), inactives show top-dose activity change, negative = inhibition, usual class: inhibitors; 0.63% of 310,000 active; AID 720579; calls by dose curve; tested in A549 cells; note: potency is the fitted concentration of half-maximal effect; nearly all actives have a fitted effect of over 35% in size
LmPK inh = inhibitors of Leishmania mexicana pyruvate kinase | Potency, µM (series often up to 57.5 µM), inactives show at the top dose activity change, negative = inhibition, usual class: inhibitors | purified LmPK, Kinase-Glo ATP luminescence, 1 h | Q27686 | 0.37% of 290,000 active; note: potency is the fitted concentration of half-maximal effect
Target sequence (Q27686 whole entry, looked up): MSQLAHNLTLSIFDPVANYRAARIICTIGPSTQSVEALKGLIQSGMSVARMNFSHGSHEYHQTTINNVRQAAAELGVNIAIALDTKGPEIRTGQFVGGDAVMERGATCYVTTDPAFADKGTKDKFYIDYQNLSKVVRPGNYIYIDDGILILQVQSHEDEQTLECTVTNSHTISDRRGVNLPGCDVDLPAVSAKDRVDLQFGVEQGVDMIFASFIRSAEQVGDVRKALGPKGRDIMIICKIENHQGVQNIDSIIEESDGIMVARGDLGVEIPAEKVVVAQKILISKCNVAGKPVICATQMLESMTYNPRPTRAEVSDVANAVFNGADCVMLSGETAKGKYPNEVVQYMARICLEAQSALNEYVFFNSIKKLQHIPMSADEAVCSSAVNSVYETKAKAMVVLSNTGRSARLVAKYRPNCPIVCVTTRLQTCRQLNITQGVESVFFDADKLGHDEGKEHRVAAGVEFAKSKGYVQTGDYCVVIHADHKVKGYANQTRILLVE
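ATP generated from ADP (0.1 mM) and PEP (0.5 mM) by 0.1 nM LmPK over 1 h at room temperature (pH 7.2 imidazole buffer) was detected by coupled luciferase luminescence. Values were normalized to uninhibited and no-enzyme wells.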
Tb PYK inh = T. brucei pyruvate kinase inhibition. Q57TT1. TbPYK enzyme, Kinase-Glo Plus ATP luminescence, 45 min. Potency, µM (highest dose often 76.8 µM), for the others: top-dose activity, negative = inhibition, most hits filed as inhibitors. 0.12% of 410,000 active. AID 624173; note: potency is the fitted concentration of half-maximal effect; nearly all actives have a fitted effect of over 50% in size
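ADP (130 uM final) triggers the TbPYK reaction after compound addition; incubation is 45 min at room temperature. Kinase-Glo Plus is then added and luminescence imaged. Normalized data are fitted to concentration-effect curves.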
VACV Venus inh = vaccinia inhibition (Venus reporter); Vaccinia virus Venus reporter expression, fluorescence; AID 720580; 0.46% of 330,000 active; Potency, µM (doses to about 36.5 µM), for inactives: at the top dose activity change, negative = inhibition, usual class: inhibitors; calls by dose curve; tested in A549 cells; note: potency is the fitted concentration of half-maximal effect; nearly all actives have a fitted effect of over 30% in size
Starred values were filed as active, the others as inactive; i = inactive; ? = inconclusive; · = not tested or not shown; [ ] = dose if it differs, or a comment. Unless noted, calls come from the whole dose curve; as a rule, active = well fitted curve in the direction sought with a large enough effect; inconclusive = small, poorly fitted or top-dose-only effect, or another doubt; inactive = no such curve, though single readings can be large; an effect the other way counts as inactive or inconclusive. % is set by controls: 0 for no effect and ±100 for the full control effect.

SMILES	HCMV antiviral	VACV mCherry inh	LmPK inh	Tb PYK inh	VACV Venus inh
Cc1ccc(C(=O)Nc2ccc3c(c2)OCCO3)cc1	?	-7%	-20%	-10%	-25%
O=C(Nc1nc(-c2ccccc2)cs1)C1COc2ccccc2O1 (stereo not given)	44	·	1%	-7%	-17%
Cc1ccc2ccc(C(Nc3ccccn3)c3ccccc3)c(O)c2n1 (stereo not given)	-14	?	0%	-5%	-5%
Cc1c(C(=O)C(=O)N2c3ccccc3CC2C)c2ccccc2n1C (stereo not given)	-64*	-24%	-2%	0%	?
CCOc1nc2c(c(=O)n(C)c(=O)n2C)n1Cc1ccccc1Cl	-93*	-12%	1%	-2%	-11%
COc1ccc(/C=N/Nc2cc(N3CCOCC3)ncn2)c(OC)c1	9	·	2%	2%	·
C=CCn1c(-c2ccc(Cl)cc2)c[nH]c1=S	25	·	7.9µM*	?	·
COc1ccc(C(C[N+](=O)[O-])C2(c3ccc(OC)c(OC)c3)C(=O)c3ccccc3C2=O)cc1 (stereo not given)	·	11µM*	-20%	3%	?
CCN(CC)S(=O)(=O)c1cc(NC(=O)CNc2cccc(S(=O)(=O)N3CCOCC3)c2)ccc1C	-85*	-10%	·	-13%	?
CN(C)c1ccc(/C=N/O)cc1	-28	i	-4%	-3%	0%
CC(C)CC(=O)Nc1ccc2c(c1)OCO2	19	-9%	2%	2%	-4%
O=C(NC1CCCCC1)N1CCN(CCc2ccccc2)CC1	54	-9%	-2%	-1%	-10%
CC1Sc2ccc(S(=O)(=O)CCC(=O)N3CCN(c4ccccc4F)CC3)cc2NC1=O (stereo not given)	-70*	?	9%	-7%	-17%
O=[N+]([O-])c1ccc2c(c1)CCO[C@@]21O[C@H](CCO)C[C@H](O)[C@H]1O	-1	·	·	·	·
CCOc1ccc(N(CC(=O)Nc2ccc(C)c(C)c2)S(=O)(=O)c2c(C)noc2C)cc1	-71*	-13%	6%	-1%	-21%
CC(C)c1ccc(NC(=O)c2cc(S(=O)(=O)NCc3ccccc3Cl)ccc2F)cc1	-82*	?	·	4%	?
CCCNC1(C(N)=O)CCN(Cc2ccccc2)CC1	13	i	·	-9%	-15%
S=c1[nH]nc(Cc2cccc3ccccc23)n1-c1ccccc1	-35	-22%	14µM*	5µM*	-14%
COc1ccc(-n2c(=O)c3c4c(sc3n(Cc3ccccc3)c2=O)CCC4)c(OC)c1	?	-3%[7.34 µM]	·	-3%	-5%[7.34 µM]
CC(C)Oc1ccc(C(=O)NC2CCCCC2)cc1	43	·	-11%	-4%	-18%
COc1ccc(O)c(/C=N/Nc2nc(Nc3ccccc3)nc(-n3nc(C)cc3C)n2)c1	-77*	·	1%	1%	10µM*
CCC1C(=O)NCCN1Cc1ccc2c(c1)CN(Cc1cccc(OC)c1)CCO2 (stereo not given)	·	-2%	·	·	4%
Cc1ccc2c(c1)cc(C(=O)Nc1ccccc1C)n2C	38	?	·	-2%	?
O=C(Cc1ccccc1)Nc1c[nH]c(=O)[nH]c1=O	?	-14%	10%	-3%	-6%
C(=Cc1c[nH]c2ccccc12)c1nccc2ccccc12	99	?	·	3%	44%
SMILES	HCMV antiviral	VACV mCherry inh	LmPK inh	Tb PYK inh	VACV Venus inh
O=C(CSc1nnc2ccc(-c3cccnc3)nn12)Nc1ccc(F)cc1F	-12	·	3%[11.5 µM]	-21%	·
Cc1nn2c(C)c(C(=O)NCCc3ccccc3)cnc2c1-c1ccccc1	18	1%	·	5%	3%
Cc1ccc(C(=O)N/N=C/c2c(O)ccc3ccccc23)cn1	-97*	2.2µM*	-4%	10%	?
C/C(=N\NC(=O)c1cc(C)nc2ccccc12)c1ccccn1	-114*	·	·	-10%	·
COc1ccc2cc3c(N)nn(C(=O)c4ccc(Cl)c([N+](=O)[O-])c4)c3nc2c1	-91*	i	3%	9%	-16%
Cc1cccc(-n2c(CNC(=O)c3ccc(S(=O)(=O)N4CCCCC4)cc3)n[nH]c2=S)c1	1	-7%	10%	7.9µM*	-6%
O=S(=O)(c1cccs1)N1CCN(CC(O)COc2cc(Cl)ccc2Cl)CC1 (stereo not given)	-61*	?	-4%	4%	?
O=C(c1ccc(Cl)cc1)c1c[nH]c(C(=O)NNc2cccc(Cl)n2)c1	-24	?	0%	-1%	11µM*
CC1CC(=O)c2c(cc3c(-c4c(O)cc(O)c5c(O)c6c(cc45)OC(C)CC6=O)c(O)cc(O)c3c2O)O1 (stereo not given)	·	10µM*	-22%	-5%	14µM*
CCCCSC1=C(C#N)C(c2ccccc2C)CC(=O)N1 (stereo not given)	?	i	10%	1%	-12%
CCCc1cc(C(=O)Nc2cccc(Cl)c2)no1	?	-15%	22µM*	-10%	0%
C[C@]12c3[nH]c4ccc(Cl)cc4c3CCN1C(=O)[C@@H](CC(=O)NCC13CC4CC(CC(C4)C1)C3)C[C@@H]2C(=O)N1CCOCC1	-37	?	·	-2%	13µM*
OCC1CCCN(c2ncnc3scc(-c4ccccc4)c23)C1 (stereo not given)	-63*	-23%	-2%	-8%	-20%
O=C(O)c1ccccc1Nc1ccc2nonc2c1[N+](=O)[O-]	?	·	2%	12%	·
CCOc1ccc(-c2oc3cc(Cl)ccc3c(=O)c2O)cc1OC	-12	28µM*	·	-9%	-24%
CCOc1ccc(CN2CCc3nc(N4CCN(c5ccccc5OC)CC4)ncc3C2)cc1OC	?	?	·	-2%	?
O=C(N/N=C/c1ccc([N+](=O)[O-])o1)c1ccncc1	-31	i[7.34 µM]	-1%	-2%	4%[7.34 µM]
O=C1N/C(=C/c2ccc(Br)s2)C(=O)N1c1ccccc1	-62*	i	-1%	1%	-18%
O=C(Nc1cccc(Br)c1)c1ccc(Cl)c(S(=O)(=O)N2CCOCC2)c1	-98*	?	1%	6%	?
Cc1[nH]c2ccccc2c1SCc1n[nH]c(=S)n1C	-78*	·	7.9µM*	?	·
S=C(NCc1cccs1)Nc1cc(Cl)cc(Cl)c1	-100*	-23%	6%	-5%	-21%
Fc1ccc(/C=N/Nc2nccnc2Cl)cc1	49	·	?	?	·
O=C(c1cnn2c(C(F)(F)F)cc(-c3cccs3)nc12)N1CCN(Cc2ccccc2)CC1	-12	·	4%	-4%	?
N#CCCN(C(=O)COC(=O)c1cc(S(=O)(=O)N2CCOCC2)ccc1Cl)c1ccc(F)cc1	-71*	i	·	-1%	-11%
COc1cc(C(=O)NN=C2c3ccccc3-c3ccccc32)cc(OC)c1OC	-88*	·	·	·	·
CCn1ccc2cc(S(=O)(=O)N3CCC(C(=O)NCc4cccc(Cl)c4)CC3)ccc21	2	-22%	·	3%	-17%
COC(=O)c1cc(Br)c(=O)n(CCN2CCCCC2)c1	16	-22%[1.46 µM]	2%	-8%	-12%
